Bioassay records deposited in PubChem by National Center for Advancing Translational Sciences (NCATS).
Most compounds without a hit are left out; they make up all but 12% or so of the library.
BAZ2B inh – qHTS Assay for Inhibitors of BAZ2B | AlphaScreen BAZ2B-H3K14Ac peptide displacement | Potency, µM (top dose mostly 114 µM), without a hit: top-dose activity change, negative = inhibition, usual class: inhibitors | 4.4% of 360,000 active | AID 504333, 2011; further: on the % scale 0 is the no-effect control and ±100 the full control effect; nearly all actives have a fitted effect of over 60% in size
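AlphaScreen displacement: compounds (up to 110uM) incubated 30 min at room temperature with a preformed 50 nM BAZ2B/50 nM biotinylated H3K14Ac peptide complex in PBS pH 7.4 with Tween-20. Donor and acceptor beads at 10 ug/mL final added, 20 min light-protected before reading.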
Sfp inh – qHTS Assay for Inhibitors of Bacillus subtilis Sfp phosphopantetheinyl transferase (PPTase) | 4'-phosphopantetheinyl transferase ffp (Bacillus subtilis), Q9F4F7 | Biochemical Sfp PPTase activity, qHTS | Potency, µM, for inactives: largest response in the series, negative = inhibition, most hits filed as inhibitors | 3.5% of 310,000 active;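 further: the enzyme is Sfp with the accession as filed and its product quenches rhodamine fluorescence; 0% = enzyme reaction without inhibitor and -100% = no enzyme wells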
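Buffer: 50 mM Hepes-Na pH 7.6, 10 mM MgCl2, 0.01% Nonidet P-40, 0.01% BSA. Enzyme 15 nM, pre-exposed to compound 15 min; substrates then added and fluorescence change tracked over 30 min.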
G9a block – qHTS Assay for Inhibitors of Histone Lysine Methyltransferase G9a. Potency, µM (titrated, usually from 102 µM), without a hit: at the highest dose activity, negative = inhibition, usual class: inhibitors. G9a H3K9 monomethylation, AlphaScreen, 2 h. 8.8% of 350,000 active. Histone-lysine N-methyltransferase EHMT2 (Homo sapiens), Q96KQ7; further: on the % scale 0 is the no-effect control and ±100 the full control effect; nearly all actives have a fitted effect of over 75% in size
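AlphaScreen detection with an anti-monomethyl H3K9 antibody quantified product after a 2 h room-temperature reaction containing 500 nM biotinylated H3K9 peptide, 20 µM SAM and 20 nM enzyme, which had been preincubated 15 min with compound.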
L3MBTL1 block – qHTS Assay for the Inhibitors of L3MBTL1; Lethal(3)malignant brain tumor-like protein 1 (Homo sapiens), Q9Y468; AlphaScreen L3MBTL1–H3K9me1 peptide binding; Potency, µM (series often up to 57.1 µM), for inactives: top-dose activity, negative = inhibition, actives largely listed as inhibitors; 0.66% of 230,000 active; AID 485360, 2010; further: on the % scale 0 is the no-effect control and ±100 the full control effect; nearly all actives have a fitted effect of over 60% in size
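Displacement of a biotinylated histone H3(1-15) peptide monomethylated at Lys9 (75 nM) from L3MBTL1 (50 nM) was measured by AlphaScreen after a 30 min room-temperature compound incubation; cefsulodin titration served as intraplate control.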
JMJD2A Tudor inh – qHTS Assay for Inhibitors of JMJD2A-Tudor Domain. AID 504339, 2011. Lysine-specific demethylase 4A (Homo sapiens), O75164. Potency, µM (highest dose often 114 µM), inactives show at the top dose activity change, negative = inhibition, usual class: inhibitors. AlphaScreen JMJD2A-Tudor / H3K4me3 peptide binding. 4.4% of 390,000 active; further: on the % scale 0 is the no-effect control and ±100 the full control effect; nearly all actives have a fitted effect of over 50% in size
Target sequence (O75164 whole entry, looked up, the tested form may be a part): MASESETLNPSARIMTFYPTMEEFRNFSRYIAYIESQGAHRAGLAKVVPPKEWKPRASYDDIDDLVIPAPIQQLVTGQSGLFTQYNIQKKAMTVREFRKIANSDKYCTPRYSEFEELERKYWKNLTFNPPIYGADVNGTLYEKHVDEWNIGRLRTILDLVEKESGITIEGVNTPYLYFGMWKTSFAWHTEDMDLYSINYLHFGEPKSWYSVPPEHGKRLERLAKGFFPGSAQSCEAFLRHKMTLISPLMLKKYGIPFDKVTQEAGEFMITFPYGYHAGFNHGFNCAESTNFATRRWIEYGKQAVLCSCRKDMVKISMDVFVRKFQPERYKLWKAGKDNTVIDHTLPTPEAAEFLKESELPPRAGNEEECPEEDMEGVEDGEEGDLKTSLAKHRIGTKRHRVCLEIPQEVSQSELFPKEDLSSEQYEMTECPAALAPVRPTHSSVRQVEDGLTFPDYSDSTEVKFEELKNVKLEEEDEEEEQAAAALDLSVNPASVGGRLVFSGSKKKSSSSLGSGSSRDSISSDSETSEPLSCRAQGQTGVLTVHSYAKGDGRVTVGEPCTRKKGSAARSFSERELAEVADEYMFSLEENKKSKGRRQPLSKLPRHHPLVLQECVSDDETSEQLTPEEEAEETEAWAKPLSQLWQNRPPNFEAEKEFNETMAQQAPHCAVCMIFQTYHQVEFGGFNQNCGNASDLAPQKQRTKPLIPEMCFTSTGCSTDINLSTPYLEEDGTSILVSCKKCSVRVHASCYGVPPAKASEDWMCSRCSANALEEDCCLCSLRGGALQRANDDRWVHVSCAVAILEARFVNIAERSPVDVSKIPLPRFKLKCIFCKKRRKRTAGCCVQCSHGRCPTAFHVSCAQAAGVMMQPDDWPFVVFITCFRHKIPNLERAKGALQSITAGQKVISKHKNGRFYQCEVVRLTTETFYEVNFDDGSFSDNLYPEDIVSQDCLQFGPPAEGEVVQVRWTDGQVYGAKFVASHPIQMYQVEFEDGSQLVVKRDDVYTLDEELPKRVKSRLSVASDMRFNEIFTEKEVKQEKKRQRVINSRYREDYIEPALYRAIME
HP1b binding inh – HTS for Inhibitors of HP1-beta Chromodomain Interactions with Methylated Histone Tails | Chromobox protein homolog 1 (Homo sapiens), P83916 | AlphaScreen HP1-beta / biotin-H3K9me3 peptide binding | Potency, µM (highest dose often 114 µM), for inactives: top-dose activity change, negative = inhibition, usual class: inhibitors | 0.56% of 390,000 active; further: nearly all actives have a fitted effect of over 70% in size
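AlphaScreen: HP1-beta (50 nM) preformed 30 min with biotin-H3(1-18)K9me3 peptide (50 nM) in PBS pH 7.4, 0.01% Tween-20. Compound added for 30 min at RT, then streptavidin donor/nickel chelate acceptor beads (10 ug/mL) for 30 min.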
* = called active by the depositor; u = inconclusive; x = no result given; [ ] = dose if it differs, or a comment. The call rests on the fitted dose curve; in most records, active means well fitted curve in the direction sought with a large enough effect; inconclusive means small, poorly fitted or top-dose-only effect, or another doubt; inactive means no such curve, though single readings can be large; an effect the other way counts as inactive or inconclusive. Potency means the concentration at half of the fitted maximal effect.

SMILES	BAZ2B inh	Sfp inh	G9a block	L3MBTL1 block	JMJD2A Tudor inh	HP1b binding inh
COC(=O)c1[nH]c2ccc(C)cc2c1NC(=O)Nc1ccccc1OC	3%	u	40µM*	-6%	-6%	13%
Cc1ccc(-n2c(-c3cnccn3)n[nH]c2=S)c(Br)c1	-30%	-5%	18µM*	-1%	16µM*	44%
O=C(Nc1cccc(Cl)c1N1CCCC1)c1ccc([N+](=O)[O-])o1	u	0%	10µM*	-18%	u	-25%
COc1cccc(C2CC(c3ccc(C)cc3)=NN2C(=O)c2ccccc2F)c1OC (stereo not given)	-7%	-4%	22%	x	-27%	20%
Cc1cccc2cc3cccc(C)c3nc12	79%	-9%	15%[0.501 µM]	x	128%	158%
COc1ccc(-c2noc(CSc3nc(N)cc(=O)[nH]3)n2)cc1OC	-3%	x	-36%[59 µM]	x	-7%	12%
Nc1c(C(=O)NCc2ccco2)sc2nc3c(cc12)C(=O)CCC3	u	-18%	u	32µM*	56µM*	-3%
Cc1cc(NC(=O)c2ccc([N+](=O)[O-])o2)ccc1NC(=O)c1ccco1	u	3%	79µM*	x	-23%	17%
Cc1ccc(CNC(=O)c2oc3ccc(S(=O)(=O)N4CCCC(C)C4)cc3c2C)cc1 (stereo not given)	-3%	x	7%[59 µM]	x	-11%	19%
O=C(COc1ccccc1)Nc1sc2c(c1C(=O)NCc1cccnc1)CCCC2	2%	-25%	-5%[59 µM]	0%	-24%	17%
COCC(C)NCc1ccccc1C (stereo not given)	40µM*	9%	u	x	6.3µM*	u
CCOc1ccc(NC(=O)CN2CCN(CC(=O)Nc3ccccc3OCC)CC2)cc1	0%	x	3%[59 µM]	x	-6%	27%[57 µM]
COc1ccc(NC(=O)c2c(C)oc3ccc(O)c(CN4CCN(C)CC4)c23)cc1Cl	-16%	x	-3%[59 µM]	x	-18%	24%
CCC1NC(C(=O)O)Cc2c1[nH]c1ccccc21 (stereo not given)	-12%	x	-4%[12.7 µM]	-4%	-14%	-14%
CCOC(=O)CCc1ccc(NC(=O)/C=C/c2ccc([N+](=O)[O-])o2)cc1	x	x	x	x	-16%	21%
CC(C)N(C(=O)[C@H]1CC(CC(=O)NCc2ccco2)C(=O)N2CCc3c([nH]c4ccccc34)[C@]12C)C(C)C (stereo not given in full)	x	x	x	-2%	-25%	15%
CC1CCN(C(=S)c2ccc(O)cc2)CC1	8%[57.1 µM]	56µM*	35µM*	-8%	-31%	-3%
Cc1cc(C(=O)COC(=O)c2cccn2C)c(C)n1Cc1ccco1	45µM*	-18%	18µM*	-57%	50µM*	u
CC(=O)Nc1ccc(S(=O)(=O)N2CCN3CCCC3C2)cc1 (stereo not given)	-9%	19%	79µM*	x	-1%	30%
CC1CCN(CCC(=O)Nc2ccc3c(c2)OCCO3)CC1	56µM*	-13%	-47%	x	x	x
CC(C)(C)C(=O)Oc1cccc(Nc2ncnc3ccccc23)c1	-2%	11%	x	x	-12%	35%
COc1ccc(/C=C/C(=O)N(CC(C)C)C2CCS(=O)(=O)C2)cc1 (stereo not given)	8%	x	3%	-2%	5%	29%
CC1CCc2c(sc(NC(=O)C3CCCO3)c2C#N)C1 (stereo not given)	-4%	7%	-1%	0%	-6%	28%
O=C(CSc1ccccc1)N1CCc2c([nH]c3ccccc23)C1c1ccc(Cl)cc1 (stereo not given)	-26%	x	-29%[59 µM]	x	u	-1%[57 µM]
COc1cc2c(cc1OC)CN(C(=O)c1oc3ccccc3c1C)CC2	u	4%	7%	x	-32%	-18%
SMILES	BAZ2B inh	Sfp inh	G9a block	L3MBTL1 block	JMJD2A Tudor inh	HP1b binding inh
COc1ccc(C(=O)Nc2cc(OC)cc3cccnc23)cc1	-7%	-11%	6%[2.33 µM]	x	5%	52%
Cc1ccc(C(OCC(O)CN2CCCCC2CO)c2ccccc2)cc1 (stereo not given)	50µM*	-1%	8%[12.7 µM]	-4%	45µM*	22%
COc1ccccc1N1CCN(CCc2n[nH]c(=S)n2-c2ccccc2)CC1	50µM*	-11%	u	x	18µM*	2%
CC(C)Cn1cc(NC(=O)NCc2ccccc2)c2ccccc2c1=O	6%[57.1 µM]	x	u	x	-12%	9%
O=C(O)c1ccc(NC(=O)c2cccc(C(=O)Nc3ccc(C(=O)O)cc3)n2)cc1	-34%	-6%	22µM*	x	u	58%
O=C(CSc1nc2ccccc2s1)NCCOc1ccc(Cl)cc1	5%[57.1 µM]	-10%	19%[12.7 µM]	14%	11%	38%
CS(=O)(=O)N1N=C(c2ccco2)CC1c1ccco1 (stereo not given)	50µM*	-21%	71µM*	u	-35%	20%
CCN(CCCNC(=O)CC(C(=O)N1CCc2ccccc21)n1ccnc1)c1cccc(C)c1 (stereo not given)	37%	6%	u	-62%	50µM*	-34%
CC(=O)OCC1=C(C(=O)O)N2C(=O)C(NC(=O)c3ccc(F)cc3)C2SC1 (stereo not given)	u	2%	-44%	-17%	-24%	14%
COc1ccccc1N1CCN(c2nc3ccc(C(=O)c4ccccc4)cc3n3c(C)nnc23)CC1	-17%	x	u	x	-4%	36%
CCc1ccc(C2c3[nH]c4ccccc4c3CCN2C(=O)c2cc(C)nn2C)cc1 (stereo not given)	u	-6%	16µM*	u	u	-9%
CC(C)=CCC/C(C)=C/CO/N=C1/[C@H]2O[C@@H]2[C@@H](O)[C@H]2[C@H]1CCn1c(=O)n(-c3ccccc3)c(=O)n12	x	9%	x	x	x	x
CCCCNC(=O)CN1CCN(c2ncc(NC(=O)c3ccc(Cl)cc3)cc2C(=O)O)CC1	50µM*	x	u	x	79µM*	-31%
CC(C)=C1C2CCC1C(C(=O)Nc1cc(C)cc(C)c1)C2C(=O)O (stereo not given)	-31%	-18%	40µM*	-7%	1%	43%
CCOc1ccc(S(=O)(=O)Nc2cccc(C(=O)N3CC(C)OC(C)C3)c2)cc1 (stereo not given)	0%	x	1%	-14%	-11%	13%
COC(=O)c1ccc(C(=O)OC)c(NC(=O)c2ccc(-c3ccccc3)s2)c1	20%	x	24%[59 µM]	x	0%	67%
CCOc1ccccc1NC(=O)CN1C(=O)COc2ccc(S(=O)(=O)N3CCCCCC3)cc21	-25%	x	-3%[59 µM]	x	-8%	29%
